# Shown are actives, neighbours in structure and some others; about 5.4% of the full set was active somewhere.
# Six1-Eya2 inh: blocks human Six1 binding to Eya2 | Q15475+O00167 | AlphaScreen GST-Six1/His-Eya2 binding, biochemical; hits give low values | activity change, % (no concentration beside the values) | 0.56% of 360,000 active | AID 651725; in the data active = activity change below about -65%; inconclusive = mostly about -30% to -63%; also: % is scaled to controls: 0 for no effect and ±100 for the full control effect
#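 Six1/Eya2 binding was read as AlphaScreen signal after compounds were pinned into GST-Six1 plus His-tagged Eya2 (5X stock 250/500 nM) in pH 8.0 Tris/NaCl/TCEP buffer, beads added, then incubated 1 h, 37 C, dark.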
# CtBP-E1A blk: CtBP/E1A binding inhibition; AlphaScreen GST-E1A/His-CtBP binding, 1536-well; hits give low values; activity change, % (test concentration not listed); 0.49% of 340,000 active; AID 651724; in the data active = activity change below about -65%; inconclusive = mostly about -30% to -63%; also: % is scaled to controls: 0 for no effect and ±100 for the full control effect
#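 In 5 uL wells, 23 nL compound meets equimolar GST-E1A and His-CtBP (5X stock 125 nM each) for 2 h, 37 °C. Beads (5X, 50 ug/mL) then 1 h, 37 °C, dark.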
# VP16 counter: inhibits Gal4-VP16 luciferase reporter, ROR gamma counter-screen. Drosophila S2 Gal4-VP16 UAS-luciferase, luminescence, 20 h. Potency, µM (doses to about 53.6 µM), for the others: at the highest dose activity, negative = inhibition, most hits filed as inhibitors. 3.5% of 310,000 active. AID 2546;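 also: Gal4-VP16 expression switched on by copper sulfate through the metallothionein promoter; potency is read from the fitted curve at half-maximal effect; % is scaled to controls: 0 for no effect and ±100 for the full control effect; nearly all actives have a fitted effect of over 50% in size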
# RORgamma inh: inhibitors of mouse ROR gamma transcriptional activity; 5.4% of 310,000 active; P51450; Drosophila S2 Gal4-RORgamma UAS-luciferase reporter, 20 h; Potency, µM (series often up to 53.6 µM), inactives show at the highest dose activity change, negative = inhibition, hits mostly inhibitors; also: potency is read from the fitted curve at half-maximal effect; % is scaled to controls: 0 for no effect and ±100 for the full control effect; nearly all actives have a fitted effect of over 60% in size
# Target sequence (P51450 whole entry, looked up, the tested form may be a part): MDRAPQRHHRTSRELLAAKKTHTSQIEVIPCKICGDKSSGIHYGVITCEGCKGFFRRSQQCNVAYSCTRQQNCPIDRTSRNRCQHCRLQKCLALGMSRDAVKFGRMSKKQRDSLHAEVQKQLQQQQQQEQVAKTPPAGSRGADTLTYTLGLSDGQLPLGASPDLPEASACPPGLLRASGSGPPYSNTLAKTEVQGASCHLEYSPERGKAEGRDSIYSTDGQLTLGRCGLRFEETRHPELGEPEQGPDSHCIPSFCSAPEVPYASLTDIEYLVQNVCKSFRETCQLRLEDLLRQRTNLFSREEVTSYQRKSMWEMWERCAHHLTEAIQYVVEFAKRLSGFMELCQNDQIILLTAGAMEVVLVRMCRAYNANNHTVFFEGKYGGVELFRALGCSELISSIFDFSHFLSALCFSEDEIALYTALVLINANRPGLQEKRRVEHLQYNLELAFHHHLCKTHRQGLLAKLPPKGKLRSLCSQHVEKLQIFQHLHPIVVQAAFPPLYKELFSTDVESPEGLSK
#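 A Gal4/UAS one-hybrid system in insect cells: metallothionein-promoter Gal4–ROR gamma fusion plus Photinus luciferase reporter. Copper sulfate 700 uM final, 20 hr ambient incubation, luminescent detection after 10 min with reagent.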
# p53 reactivation: restores transcriptional activity of mutant p53; H1299 p53-A138V BP100-luciferase reporter, luminescence, 24 h; Potency, µM (top dose mostly 92.2 µM), inactives show top-dose activity change, positive = activation, usual class: activators; 0.063% of 320,000 active; AID 504706; also: potency is read from the fitted curve at half-maximal effect; % of control where 0% means no effect; nearly all actives have a fitted effect of over 45% in size
#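 p53-null H1299 cells stably carrying temperature-sensitive p53-A138V and a BP100-luciferase reporter were pinned with compounds (4-point, 1:5 series) and held 24 hrs at 37 deg C. Luminescence was read 10 min after detection reagent.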
# Numbers without * were called inactive; ? = inconclusive; nt = no result given; [ ] = remark or other dose. Unless noted, calls follow the shape of the dose curve; as a rule, active = well fitted curve in the direction sought with a large enough effect; inconclusive = small, poorly fitted or top-dose-only effect, or another doubt; inactive = no such curve, though single readings can be large; an effect the other way counts as inactive or inconclusive.
SMILES,Six1-Eya2 inh,CtBP-E1A blk,VP16 counter,RORgamma inh,p53 reactivation
CC(=O)NC1=C(N(C)C2CCS(=O)(=O)C2)C(=O)c2ccccc2C1=O (stereo not drawn),1.8,-0.3,7.94µM*,2.51µM*,-31.0%
N#Cc1cc2c([nH]c1=S)CCCC2,2.1,2.4,-2.7%,-13.3%,?
COC(=O)[C@H]1[C@H]2C[C@@H]3c4[nH]c5ccccc5c4CCN3C[C@H]2C[C@@H](OC(=O)c2cc(OC)c(OC)c(OC)c2)[C@@H]1OC,nt,nt,?,7.08µM*,nt
COc1cc2nc(=S)n3[nH]c(COc4ccccc4C)nc3c2cc1OC,-15.0,5.1,0.398µM*,0.199µM*,-3.8%
CNc1ccc(C=C2C=Cc3ccccc32)cc1,?,-1.9,nt,nt,nt
Cc1ccc(-c2csc(N/N=C/C=C/c3ccccc3)n2)cc1,-0.7,1.7,?,2.82µM*,18.9%
S=C(NCc1ccccc1)Nc1cccc(Cl)c1,0.5,-3.5,12.6µM*,5.62µM*,?
S=c1[nH]nc(-c2ccc(Cl)cc2)n1-c1ccc(Cl)cc1,7.5,-15.7,7.08µM*,7.08µM*,nt
Cc1cccc(C)c1OCc1n[nH]c(=S)n1-c1ccccc1,-1.7,8.2,?,1.26µM*,-1.4%
CNC(=S)NNC(=O)c1ccc(C(C)(C)C)cc1,-15.8,nt,?,2.24µM*,4.8%
COc1ccccc1/C=N/OCc1ccc(C#N)cc1,25.6,22.3,-6.7%,10.5%,5.3%
Cc1sc2nc(-c3ccncc3)[nH]c(=O)c2c1-c1ccccc1,nt,nt,7.3%,18.0%,3.7%
CCCCNc1nc(C)nc2c1nc(-c1ccccc1)n2CCCN(C)C,nt,nt,-2.7%,-0.3%,nt
CCC1(c2ccccc2)NC(=O)N(CC(=O)NCc2ccc(C)cc2)C1=O (stereo not drawn),1.5,0.6,3.6%,2.3%,0.4%
O=C(Nc1ccc(F)cc1)Nc1nnc([C@@H]2C[C@H](O)[C@@H](CO)O2)s1,4.3,6.3,nt,nt,nt
COc1ccccc1/C(C)=N/NC(=O)c1nnn(-c2nonc2N)c1C(C)C,3.1,-6.6,-29.2%,7.08µM*,-12.5%
CC(NC(=O)/C=C/c1ccco1)c1nc2ccccc2n1Cc1cccc(Cl)c1 (stereo not drawn),-9.7,2.3,11.2µM*,?,-3.7%
Cc1cccc(-c2noc(CCCC(=O)NC3CCCCC3)n2)c1,3.0,-5.3,?,?,-5.5%
COc1cc(OC)cc(C(=O)NCCC(c2ccccc2)c2ccccc2)c1,9.8,nt,11.7%,24.1%,-1.3%
O=C(O)c1cc(-c2ccc(Cl)cc2)n[nH]1,-1.6,4.0,nt,4.9%[0.365 µM],-4.3%
Cc1ccc(NC(=O)CS(=O)CC(=O)N(C(C)C(=O)NC2CCCCC2)C(C)(C)C)cc1 (stereo not drawn),7.7,2.6,-1.3%,21.9%,0.7%
Nc1ccc(NC(=O)CCN2CCOCC2)cc1,6.1,8.1,-8.8%,20.9%,?
C[C@H](C[C@H](O)[C@H]1OC1(C)C)C1=C2C[C@H](O)C3[C@@]4(C)CCC(=O)C(C)(C)C4CC[C@]3(C)[C@@]2(C)CC1 (stereo partly drawn),-7.3,4.9,nt,nt,-3.1%
CCNc1nc(NC(C)(C)C)nc(SC(C(C)=O)C(C)=O)n1,-0.6,3.7,-22.3%,?,-9.4%
COc1ccc(C2CC(c3ccccc3)Nc3nc(NC(=O)c4cccs4)nn32)cc1 (stereo not drawn),-0.5,-5.9,5.62µM*,2.82µM*,4.5%
SMILES,Six1-Eya2 inh,CtBP-E1A blk,VP16 counter,RORgamma inh,p53 reactivation
CCOc1ccc(C2NC(=O)C(C#N)=C(S)N2c2ccc(OC)cc2)cc1OC (stereo not drawn),-6.4,5.1,-12.5%,19.7%,4.1%
CCOC(=O)c1c(C)[nH]c(N=Nc2ccccc2C)c1C,?,?,?,3.98µM*,22.0%
S=c1[nH]nc(-c2cccnc2)n1-c1ccc2c(c1)OCCO2,-0.5,-8.4,24.8%,?,5.9%
COc1ccc(/C=N/NC(=O)c2[nH]c3ccc(Cl)cc3c2-c2ccccc2)c(C(=O)O)c1OC,-71.6*,?,-4.8%,-8.0%,21.6%
COc1ccc(C)cc1NC(=O)COC(=O)c1ccc2ccccc2n1,3.8,-4.4,nt,nt,0.7%
CN(C=[N+](C)C)c1cccc2c1C(=O)c1ccccc1C2=O,-66.0*,-68.2*,8.5%,-19.9%,11.9%
O=[N+]([O-])c1cccc(/C=N/n2c(C3CCCCC3)n[nH]c2=S)c1,-9.1,-13.1,4.47µM*,3.98µM*,-16.6%
O=S(=O)(c1cccc(Cn2nnc(-c3ccccc3)n2)c1)N1CCOCC1,-3.0,-3.7,nt,nt,0.4%
Cc1ccc([N+](=O)[O-])cc1N=C(c1ccc([N+](=O)[O-])cc1)N1CCOCC1,-14.3,-2.4,-7.9%,0.0%,-2.8%
O=C(NC(=S)NCC1CCCO1)c1ccc(Cl)cc1Cl (stereo not drawn),-1.5,5.8,?,11.2µM*,?
Cn1c(=O)c2cccnc2c(=O)n1C,-0.7,0.6,nt,nt,nt
Nn1c(SC/C=C/c2ccccc2)nnc1-c1cccnc1,5.6,-1.3,-1.8%,29.9%,-3.8%
C/C=C1\C(=O)C[C@H]2[C@@H]3CCC4=CC(=O)CC[C@]4(C)[C@H]3CC[C@]12C,nt,nt,3.3%,-7.3%,nt
CCN(CC)CCOc1ccc(-c2c(C)c3c(ccc4ccccc43)oc2=O)cc1,10.0,1.2,nt,nt,nt
COc1ccc(/C=C/C(=O)O/N=C(\N)c2ccccc2)cc1OC,8.8,-19.3,-4.1%,18.0%,?
CC1=C(C(=O)c2ccccc2)C(c2ccc(O)cc2)NC(=S)N1 (stereo not drawn),5.2,nt,8.6%,-20.1%,-2.8%
CC(C)CC1=NN(C(=O)c2ccco2)C(O)(C(F)(F)F)C1 (stereo not drawn),1.4,2.9,14.1µM*,6.31µM*,0.4%
CCCCCc1ccc(OCCCC[n+]2ccccc2)c(CCCCC)c1,2.2,-1.5,-1.9%,?,-7.8%
CCN(CC)CCCNc1oc(-c2ccccc2[N+](=O)[O-])nc1C#N,-4.7,nt,16.8%,-10.5%,5.2%
COc1ccc(CCCO[C@@H](Cn2ccnc2)c2ccc(OC)cc2)cc1,nt,nt,31.6µM*,8.91µM*,nt
CCc1ccc(NC(=S)N2CCN(c3cccc(C(F)(F)F)c3)CC2)cc1,6.3,8.5,35.5µM*,12.6µM*,-4.3%
Oc1ccccc1OCc1nc2ccccc2s1,2.7,7.4,22.9%,?,?
N#CCCn1cc(/C=N/NC(N)=S)c(-c2ccc(-c3ccccc3)cc2)n1,-9.5,-15.0,3.16µM*,1.12µM*,-4.1%
COc1ccc(C2C=C(C34CC5CC(CC(C5)C3)C4)NC(=S)N2)cc1OC (stereo not drawn),?,?,1.58µM*,1.26µM*,-13.4%
Nc1ncnc(Oc2cccc3cccnc23)c1[N+](=O)[O-],-66.6*,-13.1,8.91µM*,4.47µM*,-0.6%

# High-throughput results as filed in PubChem.
